# An excerpt weighted towards active compounds, which were near 3.3% of everything screened.
# AmpC inh detg – inhibitors of E. coli AmpC beta-lactamase with detergent; P00811; AmpC hydrolysis of nitrocefin, absorbance 480 nm, 0.01% Triton; Potency, µM (series often up to 114 µM), for inactives: at the top dose activity change, negative = inhibition, actives largely listed as inhibitors; 0.041% of 370,000 active; AID 485294;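 further: 0% = no-compound wells and -100% = no-enzyme wells; nearly all actives have a fitted effect of over 25% in size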
# Target sequence (P00811 whole entry, looked up): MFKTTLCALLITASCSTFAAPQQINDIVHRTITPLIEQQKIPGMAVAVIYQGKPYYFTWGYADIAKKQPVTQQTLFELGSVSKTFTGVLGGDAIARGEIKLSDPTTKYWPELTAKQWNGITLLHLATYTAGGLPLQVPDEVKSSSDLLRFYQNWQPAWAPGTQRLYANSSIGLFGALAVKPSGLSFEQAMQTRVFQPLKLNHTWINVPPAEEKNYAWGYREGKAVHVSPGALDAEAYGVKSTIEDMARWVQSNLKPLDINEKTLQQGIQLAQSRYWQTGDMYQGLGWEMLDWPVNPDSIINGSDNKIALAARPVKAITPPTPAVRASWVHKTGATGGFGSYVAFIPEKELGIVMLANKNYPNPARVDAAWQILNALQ
#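 20 mM phosphate pH 7.0 + 0.01% (detergent screen) or 0.0001% Triton X-100; 5.3 nM AmpC reagent; cpd preinc 15 min RT; nitrocefin (800 uM stock) to start; A480 q20 s × 4 min; Activity was normalised to no-enzyme and no-compound control wells.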
# AmpC no deterg – AmpC beta-lactamase inhibition without detergent | P00811 | AmpC nitrocefin hydrolysis, absorbance 480 nm, 0.0001% Triton | Potency, µM (series often up to 57.1 µM), for inactives: at the highest dose activity change, negative = inhibition, usual class: inhibitors | 0.52% of 330,000 active | AID 485341;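 further: plate controls were no compound for no effect and no enzyme for full effect; nearly all actives have a fitted effect of over 20% in size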
#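 AmpC (5.3 nM in the dispensed reagent) in 20 mM phosphate pH 7.0 with 0.01% (detergent screen) or 0.0001% Triton X-100 was preincubated with compounds for 15 min at room temperature. Nitrocefin was then added from an 800 uM solution, and hydrolysis was followed at 480 nm.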
# Tb PYK inh – blocks Trypanosoma brucei pyruvate kinase. Q57TT1. TbPYK enzyme, Kinase-Glo Plus ATP luminescence, 45 min. Potency, µM (highest dose often 76.8 µM), for the others: at the top dose activity, negative = inhibition, actives largely listed as inhibitors. 0.12% of 410,000 active. AID 624173; further: on the % scale 0 is the no-effect control and ±100 the full control effect; nearly all actives have a fitted effect of over 50% in size
#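 Screened from lowest to highest concentration, compounds were pinned into TbPYK/substrate mixtures, and ADP (130 uM final) was added. Plates sat at room temperature for 45 min prior to Kinase-Glo Plus detection by luminescence.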
# SARS PLpro yeast – inhibitors of SARS-CoV papain-like protease in yeast; S. cerevisiae expressing SARS-CoV PLpro, growth rescue; Potency, µM (top dose mostly 32.9 µM), without a hit: at the highest dose activity, positive = growth rescue, usual class: activators; 0.19% of 330,000 active; AID 485353; calls by dose curve; further: 0% is about no effect; nearly all actives have a fitted effect of over 55% in size
# RE007 growth inh – less growth of the S. pombe RE007 Vpr strain; S. pombe RE007 Vpr strain, BacTiter-Glo ATP luminescence, 24 h; Potency, µM (highest dose often 92.2 µM), without a hit: at the highest dose activity change, negative = less growth, hits mostly inhibitors; 0.21% of 360,000 active; AID 651644; active means well fitted falling curve with a large enough effect; inconclusive means small, poorly fitted or top-dose-only effect; inactive means no such curve, though single readings can be large or run the other way; further: on the % scale 0 is the no-effect control and ±100 the full control effect; nearly all actives have a fitted effect of over 50% in size
#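 Fission yeast strain RE007, carrying one chromosomally integrated HIV-1 vpr copy, was seeded at OD 0.01 in PMG+AL medium with 23 nL pinned compound. After 24 h at 30 °C and 99% humidity, viability was read by BacTiter-Glo luminescence.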
# Sm TGR block – S. mansoni TGR enzyme inhibition. Q962Y6. purified TGR, DTNB reduction, TNB absorbance 405 nm. Potency, µM (doses to about 114 µM), without a hit: top-dose activity change, negative = inhibition, usual class: inhibitors. 3% of 360,000 active. AID 485364; further: on the % scale 0 is the no-effect control and ±100 the full control effect; nearly all actives have a fitted effect of over 60% in size
#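 First, TGR (20 nM dispensed) and NADPH were mixed with compound. Second, a 15 min room-temperature incubation followed. Third, further NADPH and then DTNB were added to start the reaction. Finally, TNB absorbance was monitored kinetically.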
# Numbers without * were called inactive; ? = inconclusive; · = no result given; ! = not confirmed by another sample; [ ] = dose if it differs, or a comment. Unless noted, the call rests on the fitted dose curve; in most records, active means well fitted curve in the direction sought with a large enough effect; inconclusive means small, poorly fitted or top-dose-only effect, or another doubt; inactive means no such curve, though single readings can be large; an effect the other way counts as inactive or inconclusive. Potency means the concentration at half of the fitted maximal effect.
SMILES,AmpC inh detg,AmpC no deterg,Tb PYK inh,SARS PLpro yeast,RE007 growth inh,Sm TGR block
COc1ccc2[nH]cc(C(=O)CCl)c2c1,-14.0%,-48.9%,-7.2%,-0.4%,20.6%,2.82µM*
COc1ccc(N2C(=O)C3C(C2=O)C(C(=O)c2ccc(Cl)cc2)N2CCCC32)cc1 (stereo not given),6.2%,-23.2%,?,1.1%,-27.7%,25.1µM*
O=C1c2ccccc2C(=O)N1Cc1nc2ccccc2c(=O)n1CCCN1CCOCC1,-5.7%,3.0%,8.8%,-5.8%,-1.9%,35.5µM*
Cc1ccc(NC(=O)CSc2ccc(-c3ccco3)nn2)c(C)c1,-9.2%,-32.5%,-7.1%,0.2%,-6.5%,28.2µM*
O=C(CCS(=O)(=O)c1ccc(Br)cc1)N1CCC2(CC1)OCCO2,-1.2%,-19.3%,-2.7%,-4.8%,-3.3%,3.6%
C=CCOC(=O)C1=C(C)NC(SCC(=O)NC(=O)OCC)=C(C#N)C1c1cccnc1 (stereo not given),-3.9%,-3.9%,-16.2%,-0.7%,2.9%,39.8µM*
Cc1ccc(CCNC(=O)c2ccc(CSc3nc4ccncc4n3Cc3ccc(F)cc3)cc2)cc1,20.9%,·,3.9%,·,·,1.1%
c1ccc2[nH]c(-c3ccc4c(c3)OCO4)nc2c1,·,·,?,·,39.8µM*,·
Cc1cc(C(=O)Nc2ccc(Cl)cc2)c(C)n1Cc1cccs1,-3.6%,-51.5%,-8.3%,-2.1%,18.1%,?
CCCOc1cccc(C2/C(=C(/O)c3ccccc3)C(=O)C(=O)N2CCN(C)C)c1 (stereo not given),2.8%,-6.9%,3.3%,?,3.2%,-27.3%
C/C=C/C=C\C(=O)Nc1cccc(C2=NOC3(C2)C[C@@H](C(N)=O)N(C(=O)c2cc([N+](=O)[O-])cc([N+](=O)[O-])c2C)C3)c1 (stereo not given in full),2.4%,86.8%,-19.6%,-3.2%,-15.2%,2.82µM*
O=C(Nc1cccc(-c2ccc(N3CCOCC3)nn2)c1)c1ccc([N+](=O)[O-])cc1,-7.3%,31.6µM*,-4.4%,-1.7%,-3.3%,0.1%
COc1cc(SC)ccc1C(=O)Nc1nc2ccccc2[nH]1,?,-8.4%,?,-78.6%,3.98µM*,-14.1%
CCOc1ccc(NC(=O)CCc2c(C)nc3cc(-c4ccc(Cl)cc4)nn3c2C)cc1,14.5%,·,-2.9%,·,·,5.5%
COc1ccc(C2/C=C\CN(S(=O)(=O)/C=C/c3ccccc3)[C@H](Cc3ccccc3)C(=O)N2Cc2ccc(F)cc2)cc1 (stereo not given in full),1.8%,-21.7%,-15.0%,0.8%,3.5%,22.4µM*
COc1ccc(C(=O)NCC(c2ccco2)S(=O)(=O)c2cccs2)cc1OC (stereo not given),3.9%,·,-3.1%,·,·,1.26µM*
CCOc1cccc(C=Nc2cc(C)cc(C)c2O)c1O,?,-46.1%,-11.1%,-12.1%,3.4%,3.98µM*
CCOc1ccc(CN(CCc2ccc3c(c2)OCO3)Cc2cc(OC)cc(OC)c2)cc1,7.8%,·,12.2%,·,·,11.4%
Cc1cccc(Cn2c(=O)n(-c3ccc(Cl)c(Cl)c3)c(=O)c3c(C)c(C)sc32)c1,21.7%,·,0.6%,·,·,9.7%
Cc1cccc(OCCCCn2c(C3CC(=O)N(c4ccc(C)cc4C)C3)nc3ccccc32)c1 (stereo not given),-2.2%,·,0.7%,·,·,0.2%
O=C(Nc1ccc(C(F)(F)F)cc1Cl)c1ccc(Cn2cc(Br)cn2)o1,3.1%,·,-1.4%,·,-0.6%,44.7µM*
Fc1ccc(NC(=S)Nc2cccc3cnccc23)cc1,-2.3%,-19.2%[11.4 µM],-15.3%,-4.4%,-22.7%,44.7µM*
CC(=O)c1ccc(S(=O)(=O)N2CCCC(N(C)CCc3ccccn3)C2)cc1 (stereo not given),4.1%,31.4%,0.5%,0.7%,0.0%,20µM*
CCc1ccccc1NC(=O)c1cccc(NC(=O)/C=C/c2ccco2)c1,-0.1%,-32.4%,1.2%,-18.1%,-12.3%,20µM*
O=C(Nc1cc(F)ccc1F)c1ccc2c(c1)nnn2C1CCCC1,-9.5%,·,-2.1%,·,·,-4.6%
SMILES,AmpC inh detg,AmpC no deterg,Tb PYK inh,SARS PLpro yeast,RE007 growth inh,Sm TGR block
CCN(C(=O)COC(=O)c1cc(-c2ccc(C)o2)nc2ccccc12)C1CCS(=O)(=O)C1 (stereo not given),-2.5%,146.6%,-17.5%,-0.7%,8.0%,25.1µM*
Cc1ccc(NC(=O)c2cnn3c(C(F)F)cc(-c4ccccc4)nc23)c(C)c1,18.5%,·,1.3%,·,·,64.3%
O=C1c2ccccc2NC(c2ccc(-c3cccc(F)c3)o2)N1O (stereo not given),0.9%,-23.0%,-4.6%,9.7%,·,?
COC(=O)c1scc(S(C)(=O)=O)c1-n1cccc1,-4.3%,-12.1%,-2.2%,0.9%,3.5%,-1.2%
Nc1c(N(Cc2ccco2)C(=O)COc2ccccc2Cl)c(=O)[nH]c(=O)n1Cc1ccccc1,0.7%,-17.4%,-11.9%,1.0%,4.6%,50.1µM*
CCCCc1cc(=O)oc2cc(C)c(CN3CCCC3)c(O)c12,-14.4%,15.8µM*,-11.5%,0.1%,18.8%,-5.9%
Cc1occc1-c1nnc(SCC(=O)N2CCc3ccccc32)o1,-7.7%,-13.5%,-3.1%,2.8%,2.9%,25.1µM*
Clc1ccc(CSc2nnc(-c3ccccn3)n2Cc2ccco2)cc1Cl,·,·,2.5%,·,5.0%,·
O=C1[C@@H]2[C@@H](CN3CN(c4ccccc4)N=C(c4ccccc4)[C@@]23c2ccccc2)C(=O)N1c1ccccc1,·,·,-20.8%,·,39.8µM*,·
CC(=O)Nc1ccc(NC(=O)C/C(C)=N/NC(N)=S)cc1,-9.6%,-25.0%,-3.9%,11.2µM*,-7.2%,-8.8%
Cc1ccc(S(=O)(=O)Cc2ccc(C(=O)N3CCN(c4ccccn4)CC3)o2)cc1,-7.6%,10.5%,0.9%,-0.8%,-3.6%,?
CC(C)N=c1scc(-c2ccco2)n1/N=C/c1ccc(O)c(O)c1,5.2%,-46.7%,-19.0%,-30.8%,?,-12.2%
Cc1ccc(NC(CC(=O)c2ccccc2)C(=O)O)cc1Cl (stereo not given),-6.5%,-45.4%,-2.7%,0.0%,0.0%,0.794µM*
C=Cc1ccc(CN2C(=O)N(c3cccc(Cl)c3)S(=O)(=O)c3ccccc32)cc1,-2.2%,·,-6.2%,·,·,3.5%
O=C(O)c1cccc(NC(=O)c2ccccc2NC(=O)c2ccco2)c1,-14.9%,-37.8%,4.8%,2.6%,2.0%,-6.9%
Nc1c(N)c2ccccc2oc1=O,-2.6%,-13.7%,6.0%,5.2%,-12.0%,-8.2%

# Compound activity: PubChem, National Center for Advancing Translational Sciences (NCATS)
